Laboratory results as given in PubChem BioAssay AID1159580 (chemical genetic matrix, 2015).
Among all 5,500 compounds or so, about 2,000 (36%) were called active. Not shown: some 18% with an inconclusive outcome. Rule as the data show it: active = normalized growth mostly below about 0.91 (no sharp cut-off); inconclusive = no clear call, values can overlap the other calls; inactive = mostly above about 0.92. The list shows a part of the results.

Test: chemical genetic growth profiling, strain panel (AID 1159580);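 also: tested at 20 µM; growth read once vehicle control cultures reached saturation at 30 °C; 1 = growth at the plate median or of vehicle wells; lower values mean less growth of the strain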
Settings: S. cerevisiae deletion strains, growth OD
[1] = locus YAL013W, strain DEP1, hits give low values
[2] = locus YBR229C, strain ROT2, hits give low values
[3] = locus YDL101C, strain DUN1, hits give low values
[4] = locus YDR150W, strain NUM1, hits give low values
[5] = locus YEL061C, strain CIN8, hits give low values
[6] = locus YGR078C, strain PAC10, hits give low values
[7] = locus YHR030C, strain SLT2, hits give low values
[8] = locus YHR087W, strain rtc3, hits give low values
[9] = locus YJL187C, strain SWE1, hits give low values
[10] = locus YJR043C, strain POL32, hits give low values
[11] = locus YJR075W, strain HOC1, hits give low values
[12] = locus YLR039C, strain RIC1, hits give low values
[13] = locus YLR058C, strain SHM2 (second series), hits give low values
[14] = locus YLR085C, strain ARP6, hits give low values
[15] = locus YLR262C, strain YPT6, hits give low values
[16] = locus YML094W, strain GIM5, hits give low values
[17] = locus YMR219W, strain ESC1, hits give low values
[18] = locus YMR263W, strain SAP30, hits give low values
[19] = locus YNL153C, strain GIM3, hits give low values
[20] = locus YNL298W, strain CLA4 (second series), hits give low values
[21] = locus YNL322C, strain KRE1, hits give low values
[22] = locus YNR030W, strain Alg12, hits give low values
[23] = locus YOL006C, strain TOP1, hits give low values
[24] = locus YPL055C, strain LGE1, hits give low values
[25] = locus YPL241C, strain CIN2, hits give low values
[26] = locus YPR135W, strain CTF4, hits give low values

Measured: normalized growth

COc1cc(/C=N\NC(=S)NC2CC3CCC2C3)cc(OC)c1OC (stereo unspecified)
inactive: [1] 0.985 | [2] 1.01 | [3] 1 | [4] 0.998 | [5] 0.994 | [6] 1 | locus YGR229C, strain SMI1, hits give low values 1 | [7] 0.816 | [8] 1.03 | [9] 0.996 | [10] 1.02 | [11] 1.05 | [12] 0.97 | [13] 1.02 | [15] 1.05 | [16] 0.913 | [17] 1.02 | [18] 0.975 | [19] 1.01 | [20] 0.889 | [21] 1.01 | [22] 0.92 | [24] 0.923 | [25] 0.898 | [26] 0.843
active: [14] 0.653 | [23] 0.51

S=C(N/N=C\c1cccs1)NC1CC2CCC1C2 (stereo unspecified)
active: [7] 0.763 | locus YLR113W, strain HOG1, hits give low values 0.788 | locus YPL256C, strain CLN2, hits give low values 0.736
inactive: locus YAR019C, strain CDC15, hits give low values 0.943 | locus YBL105C, strain PKC1, hits give low values 0.94 | locus YBR135W, strain CKS1, hits give low values 0.959 | locus YBR136W, strain MEC1, hits give low values 0.95 | locus YBR160W, strain CDC28, hits give low values 0.954 | locus YDL017W, strain CDC7, hits give low values 0.941 | locus YDL028C, strain MPS1, hits give low values 0.958 | [3] 0.952 | locus YDL108W, strain KIN28, hits give low values 0.951 | locus YDL132W, strain cdc53, hits give low values 0.96 | locus YDL214C, strain PRR2, hits give low values 0.913 | locus YDR052C, strain DBF4, hits give low values 0.945 | locus YDR054C, strain cdc34, hits give low values 0.928 | locus YDR226W, strain ADK1, hits give low values 0.937 | locus YDR477W, strain SNF1, hits give low values 0.91 | locus YER123W, strain YCK3, hits give low values 0.938 | locus YER133W, strain GLC7, hits give low values 0.905 | locus YFL009W, strain cdc4, hits give low values 0.934 | locus YFL029C, strain CAK1, hits give low values 0.94 | locus YFR003C, strain YPI1, hits give low values 0.951 | locus YFR019W, strain FAB1, hits give low values 0.956 | locus YFR028C, strain CDC14, hits give low values 0.944 | locus YGR040W, strain KSS1, hits give low values 0.909 | locus YGR052W, strain FMP48, hits give low values 0.921 | locus YGR092W, strain DBF2, hits give low values 0.794 | locus YHR079C, strain IRE1, hits give low values 0.75 | locus YHR082C, strain KSP1, hits give low values 0.898 | locus YHR205W, strain SCH9, hits give low values 0.732 | locus YIL147C, strain SLN1, hits give low values 0.956 | locus YJL095W, strain BCK1, hits give low values 0.89 | locus YJL128C, strain PBS2, hits give low values 0.957 | locus YJL157C, strain FAR1, hits give low values 0.885 | locus YJR016C, strain ILV3, hits give low values 0.945 | locus YJR066W, strain TOR1 (second series), hits give low values 0.87 | locus YJR066W, strain TOR1, hits give low values 0.908 | locus YKL048C, strain ELM1, hits give low values 0.934 | locus YKL067W, strain YNK1, hits give low values 0.95 | locus YKL101W, strain HSL1, hits give low values 0.949 | locus YKL193C, strain SDS22, hits give low values 0.947 | locus YKL203C, strain TOR2, hits give low values 0.978 | locus YLR133W, strain CKI1, hits give low values 0.913 | locus YLR403W, strain SFP1, hits give low values 0.787 | locus YML070W, strain DAK1, hits give low values 0.927 | locus YMR001C, strain CDC5, hits give low values 0.944 | locus YMR205C, strain PFK2 (second series), hits give low values 0.946 | locus YMR277W, strain FCP1, hits give low values 0.946 | locus YNL006W, strain LST8, hits give low values 0.957 | locus YNL020C, strain ARK1, hits give low values 0.918 | locus YNL161W, strain CBK1, hits give low values 0.936 | locus YNL183C, strain NPR1, hits give low values 0.967 | locus YNL207W, strain RIO2, hits give low values 0.929 | locus YNL222W, strain SSU72, hits give low values 0.936 | locus YNL307C, strain MCK1 (second series), hits give low values 0.842 | locus YOL078W, strain AVO1, hits give low values 0.939 | locus YOL136C, strain PFK27, hits give low values 0.881 | locus YOR061W, strain CKA2, hits give low values 0.948 | locus YOR119C, strain RIO1, hits give low values 1.01 | locus YOR231W, strain MKK1, hits give low values 0.935 | locus YOR329C, strain SCD5, hits give low values 0.949 | locus YPL031C, strain PHO85, hits give low values 0.879 | locus YPL153C, strain RAD53, hits give low values 0.88 | locus YPL204W, strain HRR25, hits give low values 0.842 | locus YPL209C, strain IPL1, hits give low values 0.943 | locus YPR025C, strain CCL1, hits give low values 0.959 | locus YPR106W, strain ISR1, hits give low values 0.953 | locus YPR111W, strain DBF20, hits give low values 0.953 | strain NNK1, hits give low values 0.947 | strain TSCII, hits give low values 0.932

COc1cc(C=Nc2ccc(F)cc2)cc(OC)c1OC
inactive: [1] 0.995 | [2] 0.978 | [3] 1 | [4] 0.896 | [5] 0.986 | [6] 1 | [7] 1.02 | [8] 1.01 | [9] 0.998 | [10] 1.01 | [11] 0.954 | locus YKL190W, strain CNB1, hits give low values 0.98 | [12] 0.983 | [13] 1.02 | [14] 0.965 | [15] 0.98 | [16] 0.988 | [17] 0.985 | [18] 1.01 | locus YMR307W, strain GAS1, hits give low values 0.938 | [19] 1.01 | [20] 1 | [21] 0.979 | [22] 0.979 | [23] 1 | [24] 1.02 | [25] 0.997 | [26] 1.11
